Nine compounds from PubChem BioAssay (NCI) can be followed below.

Compounds without any hit were thinned out: in the full panel of roughly 83,000, 20% have a hit.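 The test compound was applied at a single concentration to cells in 96-well plates for 48 hours, and percent growth was recorded.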 A number with no mark means an inactive call. Calls of active or inactive are those of the source. The calls were made as follows: active = growth percent below 10; inactive = the rest.

Among the test systems are SK-MEL-2 melanoma; EKVX NSCLC; SN12C renal; UO-31 renal; TK-10 renal; ACHN renal; CAKI-1 renal; CCRF-CEM leukemia; MOLT-4 leukemia; SR leukemia; RPMI-8226 leukemia; OVCAR-8 ovarian; OVCAR-5 ovarian; OVCAR-4 ovarian; SK-OV-3 ovarian; IGROV1 ovarian; OVCAR-3 ovarian; HS 578T breast; NCI/ADR-RES ovarian; A498 renal.
Common to all, as to test: NCI-60 one-dose screen, 48 h (100 = growth as untreated, 0 = no growth, -100 = all killed)
Common to all, as to conditions: 10 µM unless noted

Regarding `N#Cc1c(-c2ccccc2)cc(-c2ccccc2)n(CCCCCCC(=O)O)c1=O`, the growth with SK-MEL-2 melanoma was 88.8%; with EKVX NSCLC, 92.5%; in the test with SN12C renal, 99.2%; with UO-31 renal it was 82.7%; in the test on TK-10 renal, 105%; in the test with ACHN renal, 98.8%. Also, the growth in the test on CAKI-1 renal is 97.7%; in the test with CCRF-CEM leukemia, 106%; in the test on MOLT-4 leukemia it was 98.4%; in the test with SR leukemia it was 88.4%; in the test on RPMI-8226 leukemia, 108%; in the test with OVCAR-8 ovarian, 69.4%. The growth is 99.5% in the test with OVCAR-5 ovarian; 111% with OVCAR-4 ovarian; 117% in the test on SK-OV-3 ovarian; 105% in the test with IGROV1 ovarian; 109% in the test with OVCAR-3 ovarian; 101% in the test on HS 578T breast. For the same compound, the growth in the test on NCI/ADR-RES ovarian was 102%.
On to `COC(=O)c1c(NC(=O)CSc2nnnn2-c2ccc(OC)cc2)sc(C)c1C`, for which the growth was 18.8% in the test with SK-MEL-2 melanoma; 74.8% in the test on EKVX NSCLC; 81.6% in the test with SN12C renal; 84.6% in the test on UO-31 renal; 152% in the test with TK-10 renal; 87.3% with ACHN renal. Also, the growth in the test with CAKI-1 renal is 102%; in the test with A498 renal, 110%; in the test with CCRF-CEM leukemia, 83.8%; in the test on MOLT-4 leukemia, 90.8%; in the test on RPMI-8226 leukemia it was 89.8%; in the test with OVCAR-8 ovarian, 87%. Moreover, the growth in the test with OVCAR-5 ovarian is 103%; with OVCAR-4 ovarian, 94.5%; in the test with SK-OV-3 ovarian, 95.9%; in the test on OVCAR-3 ovarian it was 99.2%; with HS 578T breast, 31.7%; with NCI/ADR-RES ovarian, 83.9%.
Regarding `Cc1cc(C)c(C(=O)c2cccs2)c(C)c1`, the growth in the test on SK-MEL-2 melanoma was 100%; in the test on EKVX NSCLC it was 117%; with SN12C renal, 94%; with UO-31 renal, 67.8%; with TK-10 renal, 96.2%; with ACHN renal it was 108%. Also, the growth is 95.2% in the test with CAKI-1 renal; 97.9% with CCRF-CEM leukemia; 104% in the test on MOLT-4 leukemia; 86.1% in the test with SR leukemia; 98.1% with RPMI-8226 leukemia; 106% in the test with OVCAR-8 ovarian. Also, the growth in the test on OVCAR-5 ovarian is 98.1%; in the test with OVCAR-4 ovarian it was 109%; in the test with SK-OV-3 ovarian it was 101%; with IGROV1 ovarian, 97.7%; in the test on OVCAR-3 ovarian, 113%; with HS 578T breast it was 109%. For the same compound, the growth in the test with NCI/ADR-RES ovarian is 105%.
Consider `C[C@]12CC[C@H](O)CC1=CC[C@@H]1[C@@H]2CC[C@]2(C)C(c3cccnc3)=CC[C@@H]12`, for which the growth in the test with SK-MEL-2 melanoma is 27.6%; with EKVX NSCLC, 38.8%; in the test with SN12C renal it was 91%; in the test with UO-31 renal, 36.9%; in the test on TK-10 renal, 93.6%; with ACHN renal, 61%. The growth in the test on A498 renal was 64.4%; with CCRF-CEM leukemia, 51.3%; in the test with MOLT-4 leukemia, 34.1%; in the test on SR leukemia, 0.438% (active); in the test with OVCAR-5 ovarian it was 92.3%; in the test with OVCAR-4 ovarian, 49.7%. Besides, the growth with SK-OV-3 ovarian was 87.8%; in the test on IGROV1 ovarian, 43.5%; in the test with HS 578T breast, 13.6%; with NCI/ADR-RES ovarian, 49.9%.
Consider `O=C(N/N=C/c1cccc(O)c1)c1ccc(C(F)(F)F)nc1Nc1cccc(C(F)(F)F)c1`, for which the growth in the test with SK-MEL-2 melanoma is 12.9%; in the test with EKVX NSCLC, 5.06% (active); with SN12C renal, 7.08% (active); with UO-31 renal it was -9.68% (active); in the test with TK-10 renal, 15.6%; in the test on ACHN renal it was -6.85% (active). Moreover, the growth with CAKI-1 renal is -22% (active); in the test on CCRF-CEM leukemia, -38.3% (active); in the test with MOLT-4 leukemia, -20.5% (active); with SR leukemia, -38.7% (active); in the test with RPMI-8226 leukemia it was -37.2% (active); with OVCAR-8 ovarian, 18.1%. Further, the growth is 34.3% in the test with OVCAR-5 ovarian; 10.5% with OVCAR-4 ovarian; 24.6% in the test on SK-OV-3 ovarian; 15% in the test on IGROV1 ovarian; -12.2% (active) in the test with OVCAR-3 ovarian; 13.6% with NCI/ADR-RES ovarian.
With `Cc1[nH]cnc1/C=C1\SC(N2CCCCC2)=NC1=O`, the growth was 98% in the test with SK-MEL-2 melanoma; 108% with EKVX NSCLC; 98.4% in the test with SN12C renal; 83% in the test with UO-31 renal; 109% with TK-10 renal; 112% with CAKI-1 renal. In addition, the growth in the test on A498 renal is 83.4%; in the test on CCRF-CEM leukemia it was 99.3%; in the test with MOLT-4 leukemia it was 100%; in the test on SR leukemia, 97.7%; in the test on OVCAR-8 ovarian it was 105%; in the test with OVCAR-5 ovarian it was 107%. The growth in the test with SK-OV-3 ovarian is 108%; in the test on IGROV1 ovarian it was 100%; in the test on OVCAR-3 ovarian it was 124%; in the test on HS 578T breast it was 120%; in the test with NCI/ADR-RES ovarian, 106%.
Turning to `Clc1ccc2[nH]cc(-c3cncn3CCc3ccccc3)c2c1`, the growth with SK-MEL-2 melanoma was 52.5%; in the test on EKVX NSCLC, 34.4%; in the test with SN12C renal, 57.2%; in the test on UO-31 renal it was 42.2%; in the test on TK-10 renal, 42.8%; in the test with ACHN renal, 66%. Moreover, the growth is 39% with CAKI-1 renal; 54.1% in the test with CCRF-CEM leukemia; 51% in the test with MOLT-4 leukemia; 41% in the test on SR leukemia; 22.6% in the test with RPMI-8226 leukemia; 32.9% in the test on OVCAR-8 ovarian. For the same compound, the growth with OVCAR-4 ovarian is 14.2%; in the test on SK-OV-3 ovarian, 41.1%; in the test with OVCAR-3 ovarian, 55.4%; in the test with HS 578T breast, 51.3%.
As for `CC[C@@H](c1ccc(O)c(O)c1)[C@@H](CC)c1ccc(O)c(O)c1`, the growth is 93.6% with SK-MEL-2 melanoma; 117% in the test on EKVX NSCLC; 99.8% with SN12C renal; -1.68% (active) in the test on UO-31 renal; 97% in the test on TK-10 renal; 6.55% (active) in the test on CAKI-1 renal. The growth with CCRF-CEM leukemia is 7.86% (active); with MOLT-4 leukemia, 59.9%; in the test on SR leukemia it was 52.6%; with OVCAR-8 ovarian, 101%; in the test with OVCAR-5 ovarian, 115%; with OVCAR-4 ovarian, 68.1%. Besides, the growth in the test with SK-OV-3 ovarian was 122%; in the test with IGROV1 ovarian, 98.1%; with OVCAR-3 ovarian it was 50.6%; with NCI/ADR-RES ovarian it was 99.9%.
As to `COc1ccc2c(c1)[n+](=O)c(/C=C/C(=O)c1cc(OC)c(OC)c(OC)c1)c(C)n2[O-]`, the growth was 56% with SK-MEL-2 melanoma; 71.3% with EKVX NSCLC; 40.5% with SN12C renal; 49.1% with UO-31 renal; 62.9% with TK-10 renal; 47.7% in the test with ACHN renal. Further, the growth is 99.3% in the test on A498 renal; -25.9% (active) in the test on CCRF-CEM leukemia; 0.943% (active) in the test on MOLT-4 leukemia; -10.6% (active) in the test with SR leukemia; -45.8% (active) in the test with RPMI-8226 leukemia; 3.84% (active) in the test with OVCAR-8 ovarian. The growth in the test on OVCAR-5 ovarian was 84%; in the test on OVCAR-4 ovarian, 62.8%; in the test on SK-OV-3 ovarian, 102%; in the test on IGROV1 ovarian, 32.1%; in the test with OVCAR-3 ovarian, 19.4%; in the test with HS 578T breast, 90.7%. Further, the growth in the test on NCI/ADR-RES ovarian is 52.8%.
